{"source": "PubChem BioAssay (NCATS)", "note": "Inconclusive results are not listed. Where a call stands in place of a potency, no number is given. Activity calls are given as the source filed them. Calls come from the whole dose curve; as a rule, active = well fitted cell-killing curve with a large enough effect; inconclusive = small, poorly fitted or top-dose-only effect; inactive = no such curve, though single readings can be large or run the other way. Potency is the fitted concentration of half-maximal effect.", "data": [{"test": "qHTS of pediatric cancer cell lines to identify multiple opportunities for drug repurposing: Primary screen for Rh30 cells (AID 1347107); note: nearly all actives have a fitted effect of over 75% in size", "details": "Rh30 rhabdomyosarcoma viability, CellTiter-Glo luminescence, 48 h; series mostly up to 46 µM", "summary_of_the_method": "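Viability after 48 h compound treatment at 37C, 500-1,000 cells/well, read as ATP luminescence with CellTiter-Glo. Primary screens used 11-point (MIPE, 0.78 nM-46 µM) or 8-point (NPC, 0.59 nM-46 µM) final concentrations; follow-up screens used 11-point dilutions.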", "values": [{"smiles": "Cn1cncc1[C@@](N)(c1ccc(Cl)cc1)c1ccc2c(c1)c(-c1cccc(Cl)c1)cc(=O)n2C", "Potency": "14.8 µM (active)"}, {"smiles": "c1cc(-c2cnn3cc(-c4ccc(OCCN5CCCCC5)cc4)cnc23)ccn1", "Potency": "18.7 µM (active)"}, {"smiles": "COc1cc2c(Oc3ccc4[nH]c(C)cc4c3F)ncnc2cc1OCCCN1CCCC1", "Potency": "23.5 µM (active)"}, {"smiles": "COc1cc(OC2CCN(C)CC2)ccc1Nc1ncc2c(n1)n(C1CCCC1)c(=O)n2C", "Potency": "20.9 µM (active)"}, {"smiles": "Cc1ccc(S(=O)(=O)Nc2cc(Cl)ccc2C(=O)Nc2nc(-c3ccccc3)cs2)cc1", "Potency": "inactive"}, {"smiles": "Cn1c2cc(S(C)=O)sc2c2cnn(Cc3cccc(N)c3)c(=O)c21", "note": "(stereo not given)", "Potency": "inactive"}, {"smiles": "CN1c2cc(O)c(N=NC(N)=O)cc2CC1S(=O)(=O)O", "note": "(stereo not given)", "Potency": "inactive"}, {"smiles": "CC(=O)SC[C@@H](C)C(=O)N1CCC[C@H]1C(=O)N[C@@H](Cc1ccccc1)C(=O)O", "Potency": "inactive"}, {"smiles": "O=C(O)Cn1nnc(-c2cc(N3CCC(Oc4cc(F)ccc4Br)CC3)no2)n1", "Potency": "inactive"}, {"smiles": "COc1cc2c(cc1-c1c(C)noc1C)ncc1[nH]c(=O)n([C@H](C)c3ccccn3)c12", "Potency": "23.5 µM (active)"}, {"smiles": "CC(C)c1ccc(Cn2ccc3c4c(N)nc(NC5CC5)nc4ccc32)cc1", "Potency": "18.7 µM (active)"}, {"smiles": "Clc1cccc(-n2nnnc2NCc2ccccc2Oc2ccccn2)c1Cl", "Potency": "inactive"}, {"smiles": "C=CC(=O)Nc1cc2c(Nc3ccc(F)c(Cl)c3)ncnc2cc1OCCCN1CCOCC1", "Potency": "18.7 µM (active)"}, {"smiles": "COc1cc(C(C)C)c2c(c1)S(=O)(=O)N(COc1cc(=O)n3cccc(OCCN4CCCCC4)c3n1)C2=O", "Potency": "inactive"}, {"smiles": "COc1ccc2c(c1)CC[C@@H](CN(C)CC(=O)O)[C@H]2c1ccccc1", "Potency": "inactive"}, {"smiles": "COc1ccc(CC2SC(=O)NC2=O)cc1C(=O)NCc1ccc(C(F)(F)F)cc1", "note": "(stereo not given)", "Potency": "inactive"}, {"smiles": "Cc1coc2c1C(=O)C(=O)c1c-2ccc2c1CCCC2(C)C", "Potency": "inactive"}, {"smiles": "COc1ccc2c(OCc3nnc4ccc(-c5ccccc5)nn34)ccnc2c1", "Potency": "inactive"}, {"smiles": "Cn1c(CNc2ccc(C(=N)N)cc2)nc2cc(C(=O)N(CCC(=O)O)c3ccccn3)ccc21", "Potency": "inactive"}, {"smiles": "Cc1cn2cc(C(=O)N(C)CCO)cc(N[C@@H]3CCOc4cccc(C)c43)c2n1", "Potency": "inactive"}, {"smiles": "CCCCCN(CCC12CC3CC(CC(C3)C1)C2)C(=O)NCCCc1ccncc1", "Potency": "inactive"}, {"smiles": "COC(=O)C1=C(C)NC(C)=C(C(=O)OCCN2CCN(C(c3ccccc3)c3ccccc3)CC2)C1c1cccc([N+](=O)[O-])c1", "note": "(stereo not given)", "Potency": "inactive"}, {"smiles": "CN(C)c1nc(Cc2ccc(NC(=O)c3ccc4ccccc4c3)cc2)nc(Cl)c1CC(=O)O", "Potency": "inactive"}, {"smiles": "CCCCCCCCCC(=O)N[C@@H](Cc1c[nH]c2ccccc12)C(=O)N[C@H](CC(N)=O)C(=O)N[C@@H](CC(=O)O)C(=O)N[C@@H]1C(=O)NCC(=O)N[C@@H](CCCN)C(=O)N[C@@H](CC(=O)O)C(=O)N[C@H](C)C(=O)N[C@@H](CC(=O)O)C(=O)NCC(=O)N[C@H](CO)C(=O)N[C@@H]([C@@H](C)CC(=O)O)C(=O)N[C@@H](CC(=O)c2ccccc2N)C(=O)O[C@@H]1C", "Potency": "inactive"}, {"smiles": "COc1cc2c(Nc3ccc(NC(=O)c4ccccc4)cc3)ncnc2cc1OCCCN1CCOCC1", "Potency": "inactive"}, {"smiles": "CCCCOc1c(C(=O)c2c(F)cc(C)cc2F)cnc2n[nH]cc12", "Potency": "inactive"}, {"smiles": "O=C(c1ccc(Nc2nccc(-c3cc4ccccc4s3)n2)cc1)N1CCC(N2CCCC2)CC1", "Potency": "23.5 µM (active)"}, {"smiles": "CC(O)C1C(=O)N2C(C(=O)O)=C(SC3CNC(C(=O)N(C)C)C3)C(C)C12", "note": "(stereo not given)", "Potency": "inactive"}, {"smiles": "CC(C)c1noc(N2CCC(COc3ccc(-c4ccc(S(C)(=O)=O)cc4)nc3)CC2)n1", "Potency": "inactive"}, {"smiles": "Nc1ccc(C(=O)c2cc3c(ccc4ccccc43)[nH]2)cc1", "Potency": "inactive"}, {"smiles": "O=C(O)[C@H](Cc1c[nH]c2ccccc12)N1C(=O)c2ccccc2C1=O", "Potency": "inactive"}, {"smiles": "CCCn1c(=O)c2[nH]c(-c3cnn(Cc4cccc(C(F)(F)F)c4)c3)nc2n(CC)c1=O", "Potency": "inactive"}, {"smiles": "OCc1ccc(-c2ccc(-c3ccc(CO)s3)o2)s1", "Potency": "16.6 µM (active)"}, {"smiles": "O=C(NCCS(=O)(=O)c1ccc(C(F)(F)F)cn1)c1ccc(Cl)cc1", "Potency": "inactive"}, {"smiles": "CC(=O)OCCN1C(=O)c2c(C)nc3ccc(S(=O)(=O)N4CCOCC4)cc3c2C1=O", "Potency": "inactive"}]}]}
